Each structure is given as a SMILES string. Where “and” joins values, the source holds several entries; their conditions need not be identical. Identical values can stand only once. Counter-ions that a name gives are not always drawn. ± gives the standard deviation of the averaged measurements. In all, about 3,200 compounds were measured (“nuclei count (viability) relative to DMSO”: median about 99, lowest 2% from about 16 on). The sample holds the lowest values, similar compounds and a random draw of the others, so the mix is not that of the screen.

The assay concerns U2OS. Nature of the assay: nuclei count (viability) relative to DMSO (% of DMSO); higher = more viable cells. Particulars: 10 µM; 24 h. How it is done: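 Primary image-based screen in U2OS cells: compounds at 10 uM for 24 h, then a 1 h o-propargyl-puromycin (OPP) pulse, click labelling, and high-throughput microscopy. Mean cytoplasmic OPP intensity and nuclei count were normalised to DMSO wells within each plate (DMSO = 100) and averaged over triplicate plates.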
On to `C/C=C1\NC(=O)[C@H]2CSSCC/C=C/[C@H](CC(=O)N[C@H](C(C)C)C(=O)N2)OC(=O)[C@H](C(C)C)NC1=O` [Romidepsin (FK228 ,depsipeptide)], for which the nuclei count amounted to 8.81.
Consider `CC#CCOC(=O)C1=CCCN(C)C1` [Arecaidine but-2-ynyl ester tosylate], for which the nuclei count worked out at 101.
Turning to `CNC(=O)c1cc(Oc2ccc(NC(=O)Nc3cc(C(C)(C)C)nn3-c3ccc4ncccc4c3)c(F)c2)ccn1` [DCC-2036 (Rebastinib)], the nuclei count turned out to be 70.1.
The value for `NC(=O)c1ccncc1` [Isonicotinamide] was 99.6; that for `O=C(/C=C/c1ccc2ccccc2n1)c1ccncc1` was 11.3.
The value for `C=CC(=O)c1ccc2ccccc2c1` was 105.
In the case of `COC(=O)C1=C(C)NC(C)=C(C(=O)OCCSc2ccccc2)C1C` (stereo unspecified), the nuclei count amounted to 97.8.
The value for `CCS(=O)(=O)N1CCC[C@@H]2CN3CCc4cc(OC)ccc4[C@@H]3C[C@@H]21` was 101; that for `CC1=CC(=O)c2ccccc2C1=O` [Menadione] was 54.1; that for `O=C1c2ccccc2C(=O)c2c1ccc(O)c2O` [Alizarin] was 89.7.
Turning to `CC[C@H](C)[C@H](N)C1=N[C@H](C(=O)N[C@@H](CC(C)C)C(=O)N[C@H](CCC(=O)[O-])C(=O)N[C@H](C(=O)N[C@H]2CCCCNC(=O)[C@H](CC(N)=O)NC(=O)[C@@H](CC(=O)[O-])NC(=O)[C@H](Cc3cnc[nH]3)NC(=O)[C@@H](Cc3ccccc3)NC(=O)[C@H]([C@@H](C)CC)NC(=O)[C@@H](CCCN)NC2=O)[C@@H](C)CC)CS1.[Zn+2]` [Bacitracin zinc], the nuclei count was determined as 109.
`CC(C)NCC(O)COc1ccc(COCCOC(C)C)cc1` (racemic) [(±)-Bisoprolol hemifumarate] showed a nuclei count of 102.
Regarding `C[C@H](NC(=O)/C(C#N)=C/c1cccc(Br)n1)c1ccccc1`, the nuclei count came to 7.49 ± 1.2.
In turn, `C[C@H](NC(=O)/C(C#N)=C/c1ccc(O)c(O)c1)c1ccccc1` [Tyrphostin B44, (+) enantiomer] showed a nuclei count of 93.4.
Regarding `N#C/C(=C\c1ccc(O)c(O)c1)C(=O)NCc1ccccc1`, the nuclei count is 102 and 98.5.
As to `N#C/C(=C\c1ccc(O)c(O)c1)C(=O)Nc1ccccc1`, the nuclei count was found to be 83.4.
Molecule `CCC[C@H](NC(=O)/C(C#N)=C/c1cccc(Br)n1)c1ccccc1` came in with a nuclei count of 5.45.
The value for `CC(C)c1cccc(=O)c(O)c1` [Hinokitiol] was 87.3.
On to `CCC(C)[C@H](NS(=O)(=O)c1cccc2ccccc12)C(=O)N[C@H](C=O)Cc1c[nH]c2ccccc12` (stereo partly specified), for which the nuclei count worked out at 90.3.
Under `CNC(=O)CN(CCN(CCN(CC(=O)O)CC(=O)NC)CC(=O)O)CC(=O)O.O.[Gd]` [Gadodiamide (Omniscan)] stands 101; under `Cc1ccccc1C(=O)Nc1ccc(C(=O)N2CCCC(N(C)C)c3ccccc32)cc1` (stereo unspecified) [Mozavaptan], 41.2.

For the origin of these results see the supplement of paper PMC8183993.
